In the library only some 1.3% were active in any assay of this set; here they are far more common.
LRH-1 inv ag = suppresses constitutive activity of human LRH-1; O00482; HEK293T StAR-luciferase reporter, LRH-1 transfected, 24 h; inhibition, % at 3.6 µM; 360,000 compounds, 0.13% hits; AID 602396;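 active means inhibition above the mean inhibition of all tested compounds plus 3 SD, cut at about 73% in these data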;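 further: 0% = DMSO wells and 100% = reporter-only cells lacking LRH-1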
Gli-Sufu antag = Gli-Sufu pathway antagonism. Sufu-KO-LIGHT fibroblasts, Gli luciferase reporter luminescence. inhibition, % at 5 µM. 340,000 compounds, 0.74% hits;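 active means inhibition above about 55%, limit read from the data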;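 further: 0% = DMSO-treated cells and 100% = wells with medium but no cells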
SRC3 inh = human NCOA3 inhibition | Q9Y6Q9 | HEK293 GAL4-SRC3 luciferase reporter, luminescence | inhibition, % at 3.6 µM | 360,000 compounds, 0.17% hits | AID 588352;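 active means inhibition above a per-campaign cutoff, the mean of all compounds plus 3 SD, cut at about 60% in these data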;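 further: 0% = DMSO-treated cells and 100% = gossypol-treated cells at 36 µM; higher means less SRC3-driven luciferase light from the GAL4 reporter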
NCOA1 inh = inhibits human SRC1 coactivator | AID 588354 | 360,000 compounds, 0.12% hits | inhibition, % at 3.6 µM | HEK293 GAL4-SRC1 luciferase reporter, luminescence;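 active means inhibition above the campaign mean plus 3 SD, with each screening campaign given its own cutoff, cut at about 60% in these data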;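 further: 0% = DMSO treated cells and 100% = gossypol at 36 µM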
NCOA2 inhibitor = inhibits human steroid receptor coactivator 2; HEK293 GAL4-SRC2 luciferase reporter, luminescence; Q15596; 370,000 compounds, 0.17% hits; inhibition, % at 9 µM;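 active means inhibition above the mean inhibition of all tested compounds plus 3 SD, set per campaign, cut at about 52% in these data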;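 further: 0% = DMSO treated cells and 100% = cells given Gossypol at 36 µM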
NR2F2 inh = inhibitors of human COUP-TFII (NR2F2); 370,000 compounds, 0.7% hits; AID 686940; inhibition, % at 8.6 µM; HEK293T NGFI-A luciferase reporter, luminescence;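 active means inhibition above a per-plate cutoff, mean inhibition of test wells between control levels plus 3 SD, cut at about 38% in these data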;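 further: cells cotransfected with COUP-TFII expression vector driving the NGFI-A reporter; 0% = median of COUP-TF2 test wells and 100% = reporter-only cells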
Target sequence (P24468 whole entry, looked up): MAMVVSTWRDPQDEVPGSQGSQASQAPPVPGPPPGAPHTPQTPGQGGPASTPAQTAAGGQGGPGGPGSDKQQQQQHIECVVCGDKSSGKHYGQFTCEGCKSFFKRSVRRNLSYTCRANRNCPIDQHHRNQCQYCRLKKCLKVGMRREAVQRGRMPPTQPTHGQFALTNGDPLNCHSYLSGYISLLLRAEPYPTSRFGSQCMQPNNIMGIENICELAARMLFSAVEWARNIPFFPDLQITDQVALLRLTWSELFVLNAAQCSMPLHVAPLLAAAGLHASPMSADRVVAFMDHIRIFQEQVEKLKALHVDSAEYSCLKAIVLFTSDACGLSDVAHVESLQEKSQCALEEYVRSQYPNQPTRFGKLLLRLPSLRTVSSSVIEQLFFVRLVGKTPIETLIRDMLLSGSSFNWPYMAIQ
Gli-Sufu confirm = confirmation of Gli-SUFU pathway antagonists; shares compounds with Gli-Sufu antag; Sufu-KO-LIGHT cells, Gli luciferase reporter, luminescence; inhibition, % at 5 µM; 2,500 compounds, 40% hits;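 active means mean inhibition at 5 µM reaching about 45%, limit read from the data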;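 further: plate controls were DMSO-treated cells for no effect and wells lacking cells for full effect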
SufuKO cytotox = counter-screen for Gli-SUFU antagonists: cytotoxicity; shares compounds with Gli-Sufu antag; Sufu-KO-LIGHT cells cytotoxicity, ATP luminescence; cytotoxicity, % at 5 µM; 2,500 compounds, 32% hits; AID 651994;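 active means mean cytotoxicity at 5 µM above about 25%, limit read from the data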;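 further: cells exposed to compound overnight for roughly 16 to 18 hours; plate controls were DMSO wells with cells for no effect and medium without cells for full effect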
Wnt3a counter = inhibits Wnt3a reporter, counter-screen for Gli-SUFU antagonists; shares compounds with Gli-Sufu antag; Wnt-LIGHT cells, Wnt3a-driven luciferase reporter, luminescence; inhibition, % at 6.25 µM; 2,500 compounds, 20% hits; AID 651995;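 active means mean inhibition above about 25%, limit read from the data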
Gal4-VP16 ctr = counter-screen for COUP-TFII antagonists: inhibitors of VP16 | inhibition, % at 8.5 µM | shares compounds with NR2F2 inh | HEK293 Gal4-VP16 luciferase reporter, luminescence | 2,500 compounds, 25% hits; in the data active means inhibition above about 13%
NR2F2 inh conf = COUP-TFII (NR2F2) inhibition, confirmation assay; shares compounds with NR2F2 inh; HEK293 NGFI-A luciferase reporter, luminescence; inhibition, % at 8.5 µM; 2,500 compounds, 45% hits;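 active means mean inhibition over three repeats above a set limit taken from the earlier primary screen, cut at about 38% in these data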;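 further: 100% = cells given the luciferase reporter alone without the COUP-TF2 vector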
Numbers without * were called inactive.

Screening CCOC(=O)c1ccc2c(c1)n(CCO)c(C)[n+]2CC returned LRH-1 inv ag 16.4, Gli-Sufu antag -0.9, SRC3 inh 2.8, NCOA1 inh -7.6, NCOA2 inhibitor -16.6 and NR2F2 inh -1.5.
For CC1(C)CC(N2CCCC2)=CC(=[N+]2CCCC2)C1 the results were LRH-1 inv ag 48.8, Gli-Sufu antag 81.9*, SRC3 inh -1.3, NCOA1 inh 34.3, NCOA2 inhibitor 25.9, NR2F2 inh 47.0*, Gli-Sufu confirm 85.5*, SufuKO cytotox 34.2*, Wnt3a counter 34.9*, Gal4-VP16 ctr 3.6 and NR2F2 inh conf 27.4.
For CCOc1ccc(S(=O)(=O)NCc2ccncc2)cc1 the results were LRH-1 inv ag 47.5, Gli-Sufu antag 82.1*, SRC3 inh 5.5, NCOA1 inh 9.1, NCOA2 inhibitor 10.3, NR2F2 inh 70.2*, Gli-Sufu confirm 79.2*, SufuKO cytotox 37.3*, Wnt3a counter 47.0*, Gal4-VP16 ctr 3.3 and NR2F2 inh conf 62.8*.
`COc1ccc(CN(C)C(=O)c2cccc(NC(=O)CC3SC(N4CCCCC4)=NC3=O)c2)c(OC)c1` (stereo unspecified) gave LRH-1 inv ag 18.6, Gli-Sufu antag 65.4*, SRC3 inh 45.4, NCOA1 inh 12.7, NCOA2 inhibitor 27.0, NR2F2 inh 58.2*, Gli-Sufu confirm 48.9*, SufuKO cytotox 12.8, Wnt3a counter -4.8, Gal4-VP16 ctr 0.3 and NR2F2 inh conf 43.8*.
For COC(=O)c1cc2ccsc2n1Cc1nc(-c2ccc(OC)cc2)oc1C the results were LRH-1 inv ag 0.1, Gli-Sufu antag 5.8, SRC3 inh 3.7, NCOA1 inh 4.8, NCOA2 inhibitor 4.6 and NR2F2 inh -10.2.
For Cc1sc2ncnc(NCC3COc4ccccc4O3)c2c1C (stereo unspecified) the results were LRH-1 inv ag 42.1, Gli-Sufu antag 76.7*, SRC3 inh 30.0, NCOA1 inh 25.6, NCOA2 inhibitor 23.7, NR2F2 inh 76.0*, Gli-Sufu confirm 72.0*, SufuKO cytotox 34.1*, Wnt3a counter 16.6, Gal4-VP16 ctr -3.5 and NR2F2 inh conf 61.6*.
For Cc1ccc(Cl)cc1N1CCN(C(=O)CSc2nnc3n2C(C)(C)Cc2ccccc2-3)CC1 the results were LRH-1 inv ag 13.3, Gli-Sufu antag 60.6*, SRC3 inh 14.8, NCOA1 inh 23.7, NCOA2 inhibitor 16.4, NR2F2 inh 63.1*, Gli-Sufu confirm 60.2*, SufuKO cytotox 19.7, Wnt3a counter 8.0, Gal4-VP16 ctr 9.3 and NR2F2 inh conf 49.6*.
Screening COc1ccc(-c2cn(-c3ccccc3)c3[n+]2CCS3)cc1 returned LRH-1 inv ag 44.0, Gli-Sufu antag 80.7*, SRC3 inh 34.4, NCOA1 inh 22.1, NCOA2 inhibitor 13.7, NR2F2 inh 50.5*, Gli-Sufu confirm 82.5*, SufuKO cytotox 33.1*, Wnt3a counter 30.4*, Gal4-VP16 ctr 3.8 and NR2F2 inh conf 34.2.
O=C1CN(C(=O)c2ccccc2)C(c2ccccc2)c2cc(F)ccc2N1 (stereo unspecified) was read as LRH-1 inv ag 0.4, Gli-Sufu antag 2.2, SRC3 inh -15.1, NCOA1 inh -6.8, NCOA2 inhibitor 15.5 and NR2F2 inh 3.4.
For CCN1CCCC1CNc1ncnc2c1[nH]c1ccc(Cl)cc12 (stereo unspecified) the results were LRH-1 inv ag -8.6, Gli-Sufu antag 51.5, SRC3 inh -7.0, NCOA1 inh -8.1, NCOA2 inhibitor 1.5, NR2F2 inh -9.2, Gli-Sufu confirm 40.3, SufuKO cytotox 13.1 and Wnt3a counter -95.1.
CCOc1cc(S(=O)(=O)NCc2ccncc2)ccc1Cl was read as LRH-1 inv ag 44.2, Gli-Sufu antag 78.5*, SRC3 inh 18.8, NCOA1 inh 18.2, NCOA2 inhibitor 0.7, NR2F2 inh 74.5*, Gli-Sufu confirm 78.7*, SufuKO cytotox 41.7*, Wnt3a counter 1.9, Gal4-VP16 ctr 10.0 and NR2F2 inh conf 63.0*.
Cc1nc2cc(N3CCN(C)CC3)c(NC(=O)Cc3ccccc3)cc2c(=O)n1Cc1ccccc1 was read as LRH-1 inv ag 20.5, Gli-Sufu antag 54.0, SRC3 inh 44.8, NCOA1 inh 28.6, NCOA2 inhibitor 46.1, NR2F2 inh 48.8*, Gli-Sufu confirm 49.1*, SufuKO cytotox 9.6, Wnt3a counter -13.9, Gal4-VP16 ctr -0.7 and NR2F2 inh conf 15.3.
CC(COc1cc(F)cc(F)c1)CN1CCC(C(O)(c2ccccc2)c2ccccc2)CC1 (stereo unspecified) was read as NCOA2 inhibitor 9.2 and NR2F2 inh -2.8.
For Cc1sc2ncnc(NCC(C)(C)N3CCOCC3)c2c1C the results were LRH-1 inv ag 29.3, Gli-Sufu antag 64.4*, SRC3 inh 9.8, NCOA1 inh 3.2, NCOA2 inhibitor 18.4, NR2F2 inh 42.6*, Gli-Sufu confirm 58.5*, SufuKO cytotox 26.6*, Wnt3a counter 20.9, Gal4-VP16 ctr 4.1 and NR2F2 inh conf 44.1*.
Screening COc1ccc(CCNC(=O)C2CCN(S(=O)(=O)N3CCCCCC3)CC2)cc1OC returned LRH-1 inv ag -1.4, Gli-Sufu antag 1.2, SRC3 inh -2.7, NCOA1 inh 4.9, NCOA2 inhibitor -2.6 and NR2F2 inh 0.8.
`Cc1ccc(S(=O)(=O)NCc2ccncc2)cc1` gave LRH-1 inv ag 46.8, Gli-Sufu antag 70.7*, SRC3 inh 28.0, NCOA1 inh 0.7, NCOA2 inhibitor 23.6, NR2F2 inh 56.9*, Gli-Sufu confirm 57.4*, SufuKO cytotox 33.5*, Wnt3a counter 20.6, Gal4-VP16 ctr 3.8 and NR2F2 inh conf 40.3*.
For C[C@H]1[C@H](NC(=O)c2cccc(Cl)c2)CC[C@@]23CCCN2C(=O)CCC[C@@H]13 the results were NR2F2 inh -3.0.
Screening OCCN1CCN(Cc2cc(Cl)c3cccnc3c2O)CC1 returned LRH-1 inv ag 3.9, Gli-Sufu antag -2.7, SRC3 inh 17.8, NCOA1 inh 6.5, NCOA2 inhibitor 1.6 and NR2F2 inh 23.2.
